SMILES strings stand for the structures. The campaign covered roughly 360,000 compounds. About 320 (0.089%) were called active. The entries come from a sample that favours actives as a whole. A number with no mark means an inactive call. Rule as the data show it: active = activation above about 19% (passing the limit was not always enough); inactive = the rest.

For the test, the target named is Muscarinic acetylcholine receptor M1 (Homo sapiens) (UniProt P11229). Briefly: human M1 muscarinic receptor positive allosteric modulators, primary screen, CHO-K1 cells, Fluo-8 calcium fluorescence, 1536-well (AID 588819). The settings on record: CHO-K1 hM1, Fluo-8 calcium fluorescence, ACh EC20; at 3 µM; stronger effect = higher value; 0% = ACh EC20, 100% = maximal ACh.
Muscarinic acetylcholine receptor M1 (Homo sapiens), sequence (P11229 whole entry, looked up): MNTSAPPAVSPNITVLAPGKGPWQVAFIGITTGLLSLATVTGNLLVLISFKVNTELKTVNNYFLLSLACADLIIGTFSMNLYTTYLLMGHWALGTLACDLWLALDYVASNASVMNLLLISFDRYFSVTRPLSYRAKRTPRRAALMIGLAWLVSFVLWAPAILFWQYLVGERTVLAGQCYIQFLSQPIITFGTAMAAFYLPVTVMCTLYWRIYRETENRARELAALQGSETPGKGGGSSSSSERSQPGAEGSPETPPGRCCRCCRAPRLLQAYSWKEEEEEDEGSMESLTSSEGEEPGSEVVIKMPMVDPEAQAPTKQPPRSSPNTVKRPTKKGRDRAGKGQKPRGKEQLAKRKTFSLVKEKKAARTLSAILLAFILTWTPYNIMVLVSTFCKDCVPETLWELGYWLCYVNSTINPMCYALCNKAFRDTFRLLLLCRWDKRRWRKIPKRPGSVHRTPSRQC
In the case of `CC(C)(C)NC(=O)CN(C(=O)c1ccc(Cl)nc1)c1cccc2ccccc12`, the activation is 2.85%.
In the case of `CC1CN/C(=C\C(=O)c2ccc(Br)cc2)C(=O)N1` (centres undefined), the activation was 5.69%.
In the case of `CN(C(=O)c1cccc(NC(=O)Cc2ccc(NC(=O)C3CCN(C(=O)C4CCCCC4)CC3)cc2)c1)C1CCC1`, the activation was 0.54%.
For `O=C1N[C@@H](Cc2ccccc2)C(=O)N2[C@H]1C[C@]1(Br)c3ccccc3N(S(=O)(=O)c3ccccc3)[C@H]21`, the activation was 7.1%.
In the case of `CSCCC(NC(=O)c1ccco1)C(=O)OCC(=O)Nc1ncc(Cl)c(C)c1Cl` (centres undefined), the activation is 20.9% (active).
Consider `CC(Oc1ccccc1F)C(=O)NN` (centres undefined), for which the activation is 1.45%.
For `NC(=O)C1CCN(Cc2nc3c(Br)cc(Br)cc3c(=O)[nH]2)CC1`, the activation was 8.06%.
Take `O=C(NCc1ccccc1)C1=C[C@@H](c2ccccc2)C[C@@H](OCCCCO)O1`: the activation is 19.5%.
With `CC(C)(C)NC(=O)COC(=O)c1cc(Cl)ccc1[N+](=O)[O-]`, the activation is 4.45%.
Take `CCCCNC(=O)OC(C)CNC(=O)OC` (centres undefined): the activation was 4.6%.
With `COc1ccc(C(=O)NCC2CCCN2S(=O)(=O)c2cccs2)cc1OC` (centres undefined), the activation is 6.88%.
In the case of `CN(C)CCN(Cc1ccccc1)S(=O)(=O)c1csc(C(N)=O)c1`, the activation is 10.5%.
In the case of `COc1ccc(CN2CC[C@H]3C=CC[C@@H](C(=O)N4CCOCC4)[C@H]3C2=O)cc1OC` it was 1.94%; in that of `Cc1ccc2nc(SCC(=O)N3CCN(c4ccccc4)CC3)nc(=O)n2c1`, 3.95%.
`CCCn1c(=O)c2c(C(F)(F)F)cc(-c3cccs3)nc2n(CCC)c1=O`: the activation was 1.78%.
In the case of `CSc1nc(C)cc(SC(C(C)=O)C(=O)Nc2ccccc2)n1` (centres undefined), the activation was 23.1% (active).
Turning to `CC(Oc1ccc(F)cc1)C(=O)N1CCN(c2ncccn2)CC1` (centres undefined), the activation is 0.98%.
As to `O=C(O)Cc1csc(NC(=O)CSc2nnnn2-c2ccc(O)cc2)n1`, the activation is 11.2%.
With `CC(=O)c1ccc(S(=O)(=O)Nc2ccc(-c3ccc4nncn4n3)cc2)cc1`, the activation was 7.59%.
With `O=C(Cn1nc(Cc2cccnc2)c2ccccc2c1=O)NCC1COc2ccccc2O1` (centres undefined), the activation was 9.27%.
As to `CCn1c(-c2cccnc2Cl)nc2cc(C)c(C)cc21`, the activation was 2.37%.
Consider `COc1cccc(-c2noc(C3CCCN(C(=O)c4ccc(F)cc4)C3)n2)c1` (centres undefined), for which the activation is 22.6%.
In the case of `Cc1ccc(-c2noc(C3CCCN(C(=O)c4cccc(Cl)c4)C3)n2)o1` (centres undefined) it was 28.6% (active); in that of `O=C(Cn1cnc2ccccc2c1=O)NCC1COc2ccccc2O1` (centres undefined), 3.11%.

These data come from PubChem BioAssay AID588819 (The Scripps Research Institute Molecular Screening Center, 2011).
